Screening data (PubChem BioAssay)
Compounds with a hit are over-represented: about 4.1% of the library has one in this group of screens.
hgDAF-12 ag – agonists of H. glycines DAF-12 nuclear receptor; HEK293 GAL4-hgDAF12 UAS-luciferase reporter, agonist luminescence; normalized to butyrate control; 1.8% of 370,000 active; activation, % at 6.8 µM;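 active = activation above a cutoff set at the mean of all screened compounds plus 3 SD, cut at about 10% in these data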
DAX1 inh-1 – inhibitors of human orphan nuclear receptor DAX1 (NR0B1) | 0.99% of 340,000 active | HEK293 Gal4-DAX1 luciferase reporter, luminescence | inhibition, % at 6.75 µM | AID 504766 | P51843;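 active = inhibition above the mean over all tested compounds plus 3 SD, cut at about 4.2% in these data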;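 note: inhibition shows as a rise in luminescence from relieved DAX1 repression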
ssDAF-12 act – activates DAF-12 receptor from parasite S. stercoralis; HEK293 ssDAF-12/GRIP1 lit1-tk-luc reporter, luminescence; % of 3 µM dafachronic acid response; activation, % at 6.8 µM; 1% of 370,000 active; AID 652126;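 active = activation above the mean over all tested compounds plus 3 SD, cut at about 0.9% in these data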
hcDAF12 agonist – H. contortus DAF-12 activation, primary screen; 1.4% of 370,000 active; AID 652067; activation, % at 6.8 µM; HEK293 hcDAF-12 lit1-tk-luc reporter, luminescence; 0% DMSO, 100% Δ7-dafachronic acid;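 active = activation above the mean of all tested compounds plus 3 SD, cut at about 5.5% in these data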
DAX1 inh-2 – blocks DAX1 repression of SF-1 activated StAR promoter; AID 652010; 1.1% of 370,000 active; inhibition, % at 6.8 µM; HEK293T StAR-luciferase reporter, SF-1/DAX-1 repression relief;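 active = inhibition above the mean over all tested compounds plus 3 SD, cut at about 3.6% in these data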;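 note: higher inhibition means more luminescence from relief of DAX-1 repression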
LXRb hcDAF ctr – LXR-beta agonism as hcDAF-12 counter-screen; AID 743027; shares compounds with hcDAF12 agonist; 3,400 tested, under 10 active; HEK293 Gal4-LXR tk-luc reporter, luminescence, 24 h; normalized: DMSO 0%, positive control 100%; activation, % at 6.8 µM;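 active = mean percent activation of the reporter above a cutoff set as the average over tested compounds plus their standard deviation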
Target sequence (P55055 whole entry, looked up, the tested form may be a part): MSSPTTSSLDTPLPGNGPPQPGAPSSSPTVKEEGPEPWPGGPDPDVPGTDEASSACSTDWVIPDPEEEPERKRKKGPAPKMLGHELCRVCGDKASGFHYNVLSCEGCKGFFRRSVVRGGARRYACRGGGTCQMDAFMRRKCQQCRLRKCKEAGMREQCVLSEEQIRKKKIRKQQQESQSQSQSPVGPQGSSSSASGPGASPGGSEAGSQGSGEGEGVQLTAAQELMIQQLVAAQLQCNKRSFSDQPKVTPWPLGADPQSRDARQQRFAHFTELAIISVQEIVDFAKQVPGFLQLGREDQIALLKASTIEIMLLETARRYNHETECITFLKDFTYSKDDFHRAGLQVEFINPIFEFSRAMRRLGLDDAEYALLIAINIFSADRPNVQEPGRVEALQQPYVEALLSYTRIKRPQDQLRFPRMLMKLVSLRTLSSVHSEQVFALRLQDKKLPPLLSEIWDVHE
hcDAF12 conf – confirmation of H. contortus DAF-12 agonists. HEK293 hcDAF-12 lit1-tk-luc reporter, luminescence; % of Δ7-dafachronic acid response. shares compounds with hcDAF12 agonist. activation, % at 6.8 µM. 61% of 3,400 active;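 active = mean activation across triplicate tests above the threshold derived from the earlier primary screen, cut at about 5.5% in these data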
Large screens that a line does not name were inactive (follow-up assays come after a bar, where shown).

Cc1[nH][nH]c(=O)c1C(c1ccccc1[N+](=O)[O-])C(C#N)C#N (stereo not given)	none
CCn1c(SCC(=O)N2CCOCC2)nc2c([nH]c3ccccc32)c1=O	none
COc1ccc(-c2cc(-c3nnc(SCC(=O)Nc4ccccc4-c4ccccc4)n3N)[nH]n2)cc1	none (no result: DAX1 inh-1)
C=CCn1c(SCC(=O)N2CCN(C(=O)OCC)CC2)nc2c([nH]c3ccccc32)c1=O	none
Cc1ccc(NC(=S)N2CCCC(CO)C2)c(C)c1 (stereo not given)	hgDAF-12 ag 11, hcDAF12 agonist 6.9 | LXRb hcDAF ctr inactive | hcDAF12 conf inactive
FC(F)(F)c1ccccc1Cc1c(-c2cccc(Cl)c2)nc2c3ccccc3ccn12	ssDAF-12 act 1.6, hcDAF12 agonist 8.3 (no result: DAX1 inh-1) | LXRb hcDAF ctr inactive | hcDAF12 conf inactive
COc1cccc(-n2ccnc2SCC(=O)N2CCc3ccccc32)c1	none
Cc1ccc(-n2ncc(Cl)c2C(=O)NC2CC2)cc1	hgDAF-12 ag 11.3, hcDAF12 agonist 8.8 | LXRb hcDAF ctr inactive | hcDAF12 conf 5.6
O=C(N[C@H](Cc1ccccc1)C(=O)NCC1CCCCC1)[C@H]1O[C@@H](n2ccc(=O)[nH]c2=O)[C@H](O)[C@@H]1O	none (no result: DAX1 inh-1)
Nc1c2c(nc3cccc(Cl)c13)N(c1ccccc1)CC2	ssDAF-12 act 1.1, hcDAF12 agonist 7.2 | LXRb hcDAF ctr inactive | hcDAF12 conf 7.4
Nc1ccc(-c2cnc3ccccc3n2)cc1	hgDAF-12 ag 11.3, hcDAF12 agonist 7.1 (no result: DAX1 inh-1) | LXRb hcDAF ctr inactive | hcDAF12 conf 7.5
O=C(CC(Nc1cccc(Cl)c1Cl)C(=O)OCC(=O)c1cccs1)c1ccccc1 (stereo not given)	hcDAF12 agonist 7.4 | LXRb hcDAF ctr inactive | hcDAF12 conf inactive
COc1ccccc1Cc1c(-c2ccccc2)nc2c3ccccc3ccn12	ssDAF-12 act 1.4, hcDAF12 agonist 6.6 (no result: DAX1 inh-1) | LXRb hcDAF ctr inactive | hcDAF12 conf 6.0
Clc1ccc(/C=C/c2nc3ccccc3[nH]2)c(Cl)c1	ssDAF-12 act 1.2, hcDAF12 agonist 11.7 | LXRb hcDAF ctr inactive | hcDAF12 conf 17.5
CN(/N=C/c1c[nH]c2ccccc12)c1cnn(-c2ccc(F)c(Cl)c2)c(=O)c1Cl	hcDAF12 agonist 7.2 | LXRb hcDAF ctr inactive | hcDAF12 conf inactive
CN(C)CCNC(=O)c1cccc2nc3cccc(F)c3nc12	ssDAF-12 act 1.5, hcDAF12 agonist 18.2 | LXRb hcDAF ctr inactive | hcDAF12 conf 14.1
Cn1c(SCc2nc3ccccc3s2)nnc1-c1cccs1	ssDAF-12 act 1.5, hcDAF12 agonist 7.1 | LXRb hcDAF ctr inactive | hcDAF12 conf inactive
Cc1noc(C)c1S(=O)(=O)N(CC(=O)N1CCn2c1nc1ccccc12)c1ccc(C(C)C)cc1	hcDAF12 agonist 8.4 | LXRb hcDAF ctr inactive | hcDAF12 conf inactive
CC1CCCC(C)N1C(=O)c1cc(-c2ccc3c(c2)OCO3)on1 (stereo not given)	hgDAF-12 ag 11, hcDAF12 agonist 6.6 | LXRb hcDAF ctr inactive | hcDAF12 conf inactive
Cn1ncc(N=Cc2ccccc2)c1C(N)=O	none
Cc1ccc(C2NC(=O)c3c(sc(C)c3C)N2)c(O)c1 (stereo not given)	ssDAF-12 act 1.0, hcDAF12 agonist 9.0 | LXRb hcDAF ctr inactive | hcDAF12 conf 8.4
C[C@H]1C(=O)N2[C@@H](C[C@]3(c4c[nH]c5ccccc45)c4ccccc4N(S(=O)(=O)c4ccccc4)[C@H]23)C(=O)N1C	hcDAF12 agonist 6.8 (no result: DAX1 inh-1, DAX1 inh-2) | LXRb hcDAF ctr inactive | hcDAF12 conf inactive
O=C1NCCCC1C(=O)N/N=C/c1ccccc1O (stereo not given)	hcDAF12 agonist 7.5 | LXRb hcDAF ctr inactive | hcDAF12 conf inactive
CCOC(=O)c1c(C)nc(-c2ccccc2)nc1N	hgDAF-12 ag 15.6, DAX1 inh-1 4.8, ssDAF-12 act 1.5, hcDAF12 agonist 9.2 | LXRb hcDAF ctr inactive | hcDAF12 conf 13.9
O=c1c2ccccc2n(Cc2ccccc2)n1[C@@H](Cc1ccccc1)Cn1cc(C2CCCC2)nn1	none (no result: DAX1 inh-1)
COc1ccc(/C=N\n2nnc3ccccc32)cc1	ssDAF-12 act 0.9, hcDAF12 agonist 9.1, DAX1 inh-2 4.2 | LXRb hcDAF ctr inactive | hcDAF12 conf 7.7
Cc1ccc(N2CC(C(=O)Nc3ccc(S(=O)(=O)N4CCOCC4)cc3)CC2=O)cc1Cl (stereo not given)	none
N#Cc1cccc(NC(=O)OC2CC3CC2[C@H]2CCCCN2[C@H]3Cc2ccccc2)c1 (stereo not given in full)	none (no result: DAX1 inh-1)
CC1(C(=O)NCc2ccccc2)CN(S(C)(=O)=O)CC(=O)N1CCCn1ccnc1 (stereo not given)	none (no result: DAX1 inh-1)
COc1ccc(C)cc1S(=O)(=O)N(C)CC(=O)N1CCCCC1	none
